Screening results as filed in PubChem.
RGS4-Gao reg = modulates binding of RGS4 to human Galphao | hit rate 0.33% among 220,000 | Multiplexed bead flow cytometry; actives lie on both sides | binding response (% of control), % at 10 µM; in the data active = binding response below about 49% or above about 150%; inactive = in between;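 note: fluorescent Galphao activated with aluminum fluoride binding bead-coupled RGS4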
Target sequence (P09471 whole entry, looked up): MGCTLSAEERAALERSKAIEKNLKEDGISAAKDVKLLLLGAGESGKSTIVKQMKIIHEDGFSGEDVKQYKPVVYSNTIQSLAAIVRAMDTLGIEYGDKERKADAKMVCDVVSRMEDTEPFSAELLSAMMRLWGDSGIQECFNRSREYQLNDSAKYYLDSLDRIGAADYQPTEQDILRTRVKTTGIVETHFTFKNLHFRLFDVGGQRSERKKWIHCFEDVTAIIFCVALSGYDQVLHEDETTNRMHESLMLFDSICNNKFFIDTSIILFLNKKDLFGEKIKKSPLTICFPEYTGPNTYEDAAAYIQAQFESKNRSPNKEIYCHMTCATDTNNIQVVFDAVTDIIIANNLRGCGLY
GSH bead fluor = GSH bead compound fluorescence profile; fluorescence (KMESF) at 10 µM; GSH beads flow cytometry, compound fluorescence 488/530 nm; stronger effect = higher value; hit rate 0.25% among 190,000; AID 1776; in the data active = fluorescence above about 89;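 note: glutathione beads carrying GST-tagged Bcl family fusion proteins plus one bare bead set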
RGS7-Gao = human RGS7-Galphao interaction regulation; Multiplexed bead flow cytometry, RGS7-Galphao binding; actives lie on both sides; hit rate 0.35% among 220,000; binding response (% of control), % at 10 µM; P09471; in the data active = binding response below about 49% or above about 150%; inconclusive = no clear call, values can overlap the other calls; inactive = in between;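 note: fluorescent Galphao held in activated GDP-AlF4 state binding bead-coupled RGS7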
RGS16-Gao HTS = RGS16-Galphao interaction regulator (human) | O15492+P09471 | bead-based flow cytometry RGS16-Galphao binding, fluorescence; actives lie on both sides | binding response (% of control), % at 10 µM | hit rate 0.38% among 220,000 | AID 1441; call rule not given here;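 note: Galphao activated by GDP with aluminum fluoride before binding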
Target sequence (O15492 whole entry, looked up): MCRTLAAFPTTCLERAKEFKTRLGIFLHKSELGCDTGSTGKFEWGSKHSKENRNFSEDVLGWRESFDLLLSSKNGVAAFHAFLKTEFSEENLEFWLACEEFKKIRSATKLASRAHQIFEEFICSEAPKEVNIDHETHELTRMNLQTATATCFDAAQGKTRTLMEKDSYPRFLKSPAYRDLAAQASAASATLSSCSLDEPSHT
Target sequence (P09471 whole entry, looked up): as the sequence (P09471 whole entry, looked up) above
RGS8-Gao = regulators of human RGS8-Galphao interaction; P09471; multiplexed bead flow cytometry, RGS8-Galphao binding; actives lie on both sides; response (percent of control binding), % at 10 µM; hit rate 0.34% among 220,000; AID 1423; in the data active = response below about 60% or above about 140%; inactive = in between;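 note: Galphao activated as the GDP aluminium fluoride complex binding bead-coupled RGS8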
Avidin fluor = avidin bead compound fluorescence profile. Avidin beads, compound fluorescence 488/530 nm, flow cytometry; stronger effect = higher value. fluorescence (KMESF) at 10 µM. hit rate 0.38% among 220,000. AID 1775; in the data active = fluorescence above about 47
Large screens that a line does not name were inactive; [ ] = another dose, or the depositor's remark. Only some compounds are listed: those with a hit (about 1.2% of all), similar ones and a draw of the others.

O=C(COc1ncnc2ccccc12)N1CCN(S(=O)(=O)c2ccc(Cl)cc2)CC1	GSH bead fluor 264
CCOC(=O)c1[nH]c2ccc(OC)cc2c1NC(C)=O	Avidin fluor 62
O=C(NCc1ccco1)C1CC2CCC1C2 (stereo not drawn)	GSH bead fluor 246
C=CCNc1nc(Nc2ccccc2F)nc(OCC)n1	none
COc1ccc2[nH]c3c(=O)n4c(nc3c2c1)SCCC4	none
COc1ccc(CCNC(=O)c2cc(-c3cc(Cl)ccc3O)n[nH]2)cc1OC	RGS7-Gao inconclusive (no result: GSH bead fluor)
CC1(C)C2CCC1(CS(=O)(=O)N1CCC(C(=O)O)CC1)C(=O)C2 (stereo not drawn)	RGS7-Gao inconclusive (no result: GSH bead fluor)
CCCCSc1ncc(C(=O)OCC)c(N)n1	GSH bead fluor 129
CCCCNC(=O)NNC(=O)c1cc(C)on1	RGS7-Gao inconclusive (no result: GSH bead fluor)
CCN1CC=C2C(C#N)=C(N)C(C#N)(C#N)C(CCc3ccccc3)C2C1 (stereo not drawn)	none
CC(C)CNC(=O)c1ccccc1NC(=O)c1ccc(CN2CCOCC2)cc1	Avidin fluor 48
O=C(NCc1ccncc1)/C(=C/c1cccc([N+](=O)[O-])c1)NC(=O)c1ccccc1	RGS7-Gao inconclusive (no result: GSH bead fluor)
CCOc1ccc(S(=O)(=O)Nc2ccc(C(=O)N/N=C(\C)c3ccc(-n4ccnc4)cc3)cc2)cc1	Avidin fluor 50
CCOC(=O)CN(C(=O)CSc1nnc2c(n1)[nH]c1c(C)cc(C)cc12)c1ccccc1	GSH bead fluor 257
Cn1c(NC(=O)c2ccccc2F)c(-c2cccs2)c(=O)c2ccccc21	RGS7-Gao inconclusive (no result: GSH bead fluor)
COC(=O)c1[nH]c2cccc(OC)c2c1NC(=O)CCN1CCC(C)CC1	none
COC(=O)CSc1nnc(-c2ccco2)n1Cc1ccco1	Avidin fluor 72
CC(C)(C)C(=O)N(CCN(C(=O)C(C)(C)C)c1ccccc1)c1ccccc1	Avidin fluor 50
Cc1noc(C)c1CSc1nc2ccccc2n1C	GSH bead fluor 240
Cc1ccc(-n2nnnc2SCC(=O)c2cc(C)n(CC3CCCO3)c2C)cc1 (stereo not drawn)	none
O=C(CCCOc1ccc(Cl)cc1Cl)Nc1ncccn1	RGS7-Gao inconclusive (no result: GSH bead fluor)
Cc1ccc(OCc2nnc(SCC(=O)Nc3ccc4c(c3)OCO4)n2C)cc1	none
O=C(COc1ccc2c(c1)OCO2)NC12CC3CC(CC(C3)C1)C2	none
Cc1cc(OCC(=O)Nc2ccccc2F)nc(C(C)C)n1	none
CC(C)CC(NC(=O)C(CC(C)C)NC(=O)OC(C)(C)C)C(N)=O (stereo not drawn)	none
O=C1NC(=O)C(CC(=O)N(c2ccccc2)C2(C(=O)NC3CCCC3)CCCCC2)N1 (stereo not drawn)	Avidin fluor 52
CC(NC(=O)c1ccc(S(=O)(=O)C(F)F)cc1)c1ccccc1 (stereo not drawn)	RGS7-Gao inconclusive
Cc1noc(C)c1CSc1nnc2sc3ccccc3n12	none
COc1ccc(-c2cnn(-c3ccccc3)c2N)cc1OC	none
O=S(=O)(N/N=C\c1cccnc1)c1ccccc1	GSH bead fluor 352
Cc1ccc(-c2nc3sc4c(c3c(=O)n2N)CC(C)(C)OC4)cc1	Avidin fluor 55
CCOc1ccccc1N=C1SC(CC(=O)Nc2ccc(OC)cc2OC)C(=O)N1CCC1=CCCCC1 (stereo not drawn)	none
O=C1NC(=O)/C(=C\c2ccc(OCc3cccc(C(=O)O)c3)c(Cl)c2)N1	none
CCOc1cccc(/C(O)=C2/C(=O)C(=O)N(Cc3cccnc3)C2c2ccco2)c1 (stereo not drawn)	Avidin fluor 58
O=C(Cc1ccccc1[N+](=O)[O-])NCc1ccc(Cl)cc1	RGS4-Gao reg 213[activator], RGS7-Gao 176[activator], Avidin fluor 119
CCC(C)(C)c1ccc(OCCCC[n+]2cccc(C)c2)c(C(C)(C)CC)c1	none
CCOC(=O)C1=C(c2ccccc2)O/C(=C(/C#N)C(F)(F)F)S1	Avidin fluor 59
COC(=O)c1ccc(C2C(Oc3ccccc3)C(=O)N2CCc2ccc(F)cc2)cc1 (stereo not drawn)	Avidin fluor 61
COc1ccc(S(=O)(=O)N2CCC(N3CCCCC3)CC2)cc1	none
O=C(CCCN1C(=O)c2ccccc2C1=O)NC1=NCCS1	GSH bead fluor 259
CN(c1ccccc1)P(=O)(N(C)c1ccccc1)N(C)c1ccccc1	none
COc1ccc(CNC(=O)C2CC(c3ccccc3[N+](=O)[O-])=NO2)cc1 (stereo not drawn)	none
COCCOC(=O)c1c(C)oc2ccc(OCC=C(C)C)cc12	Avidin fluor 48
CCOc1ccc(NC(=S)N2CCN(CCN3C(=O)c4cccc5cccc(c45)C3=O)CC2)cc1	Avidin fluor 51
COc1ccc(Cl)cc1S(=O)(=O)n1cnc2ccccc21	Avidin fluor 62
Cc1ccc(C)c2[nH]c(=O)c(C(c3nnnn3Cc3ccccc3)N3CCc4ccccc4C3)cc12 (stereo not drawn)	GSH bead fluor 266
COc1ccc(/C=N/n2c(C)cc(C)c(C(N)=O)c2=O)cc1	GSH bead fluor 255
COc1cccc(OCc2cc(/C=N/Nc3ccc(C(=O)O)cc3)ccc2OC)c1	RGS7-Gao inconclusive (no result: GSH bead fluor)
Cc1cccc(-n2nnnc2SCC(=O)c2cc(C)n(CC3CCCO3)c2C)c1 (stereo not drawn)	GSH bead fluor 263
CCOC(=O)C1=C(N)OC2=C(C(=O)CC(C)(C)C2)C1c1cc(CSc2nnnn2C)cs1 (stereo not drawn)	none
Cc1ccc(S(=O)(=O)Nc2nc(C)cc(NN)n2)cc1	RGS7-Gao inconclusive (no result: GSH bead fluor)
O=C(CCl)Nc1cc(S(=O)(=O)N2CCOCC2)ccc1N1CCOCC1	RGS7-Gao inconclusive
CSc1snc(SCC(N)=O)c1C#N	none
O=C(Nc1cccc2ccccc12)NC1CCS(=O)(=O)C1 (stereo not drawn)	Avidin fluor 58
O=C(CSc1n[nH]c(-c2ccccc2O)n1)N1CCOCC1	none
Cc1cc2cc(C)c3nnc(SCC(=O)N4CCc5ccccc54)n3c2cc1C	RGS4-Gao reg 22, RGS7-Gao 14, RGS16-Gao HTS 1.3, RGS8-Gao 12
CCOc1ccc2nc(NCCNC(=O)C(C)C)c(C)cc2c1	Avidin fluor 61
CC1Cc2ccccc2N1C(=O)CSc1nnnn1C (stereo not drawn)	GSH bead fluor 251
CC(OC(=O)c1ccc2c(=O)n3c(nc2c1)CCCCC3)C(N)=O (stereo not drawn)	none
O=c1c2c(C(F)(F)F)cc(C(F)(F)F)nc2[nH]n1-c1ccccc1	GSH bead fluor 89
